According to PubChem BioAssay (NCATS):
Records with an inconclusive call do not appear. Calls of active or inactive are those of the source. Calls come from the whole dose curve; as a rule, active = well fitted curve in the direction sought with a large enough effect; inconclusive = small, poorly fitted or top-dose-only effect, or another doubt; inactive = no such curve, though single readings can be large; an effect the other way counts as inactive or inconclusive.

Experiments:
[1] = qHTS for compounds that reverse cellular toxicity of Amyloid beta (A-beta) peptide in yeast: LOPAC Validation Assay (AID 720559); details: yeast expressing A-beta; series mostly up to 46.1 µM;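 note: plate controls were DMSO for no effect and equimolar ferric chloride plus clioquinol rescue for full effect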
Method in brief: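 Medium dispensed, compounds pinned, A-beta yeast suspension added; plates held at 30 C for 48 hr; absorbance measured at 600 nm to gauge growth; values scaled between DMSO and FeCl3/clioquinol (equimolar) controls.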

[2] = qHTS for Activators of Parkin Expression: LOPAC Validation Assay (NLuc Reporter) (AID 720572); details: Parkin promoter NanoLuc reporter cells, luminescence; series mostly up to 46.1 µM
Method in brief: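 NLuc signal, read 10 min after reagent and following a prior FLuc read, is normalized to DMSO (0) and positive controls (100%). Cells: neuronal Parkin-promoter coincidence reporter line; compounds tested 7-point, 24 h, 37 C, 5% CO2.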

[3] = qHTS for Activators of Parkin Expression: LOPAC Validation Assay (FLuc Reporter) (AID 720573); details: Cell line, PRKN promoter firefly luciferase reporter, vehicle wells = 0, positive control = 100%; series mostly up to 46.1 µM
Method in brief: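 Cells seeded, 24 h; compounds pinned, 7-pt dose response; 24 h at 37 C/5% CO2; volume reduced; FLuc reagent 10 min RT; luminescence read. Normalization: DMSO = 0, positive control = 100%.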

[4] = target: T1, Hexokinase-4 (Homo sapiens) + Glucokinase regulatory protein (Homo sapiens) (UniProt P35557+Q14397); test: qHTS assay for inhibitors of recombinant human GCK-GKRP interaction: Diaphorase-coupled assay (AID 743205); details: G6PDH/diaphorase resorufin fluorescence; series mostly up to 57.5 µM
Method in brief: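 25 mM Hepes pH 7.6, 5 mM glucose, 0.4 mM ATP, 4 U/ml G6PDH; 10 nM each GST-GCK/FLAG-GKRP. Kinetic fluorescence read, 1/min × 30 min. Normalized: DMSO ± enzyme = max/min.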

[5] = target: T1, Hexokinase-4 (Homo sapiens) + Glucokinase regulatory protein (Homo sapiens); test: qHTS assay for inhibitors of recombinant human GCK-GKRP interaction: ADP-Glo assay (AID 743206); details: ADP-Glo luminescence, 60 min, 0% = vehicle-only wells with enzyme present; series mostly up to 76.9 µM;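 note: plate controls were DMSO plus enzyme for no effect and no enzyme for full effect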
Method in brief: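 Pin-transferred compounds meet a 15 nM GST-GCK/15 nM FLAG-GKRP/2 uM S6P mix (dispense concentrations). ATP is then added to 0.4 mM final with 5 mM glucose, and the reaction runs 60 min at room temperature. ADP is quantified luminescently.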

[6] = target: T1, Hexokinase-4 (Homo sapiens) + Glucokinase regulatory protein (Homo sapiens); test: qHTS assay for inhibitors of recombinant human GCK-GKRP interaction: HTRF assay (AID 743207); details: recombinant GCK-GKRP HTRF binding, 60 min; series mostly up to 57.5 µM;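 note: 0% = DMSO with GCK present and -100% = DMSO wells lacking GCK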
Method in brief: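 5 nM GST-GCK + 5 nM FLAG-GKRP + 2 uM S6P, pH 7.1 buffer (25 mM Hepes, 2 mM MgCl2, 25 mM KCl, 1 mM DTT, Tween/BSA); pin-transferred cpd; anti-FLAG XL665/anti-GST K; 60 min RT; HTRF.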

[7] = qHTS Assay for Identifying Gametocytocidal Compounds (AID 743244);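 note: % is set by controls: 0 for no effect and ±100 for the full control effect; actives lower the fluorescent signal which means gametocytes are killed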; details: P. falciparum 3D7 stage III-V gametocytes, alamarBlue, 72 h; max response: hits give low values
Method in brief: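 Viability read-out was resazurin reduction (alamarBlue, 24 h) measured at Ex 525/Em 598 nm. Beforehand, late-stage (III-V) 3D7 P. falciparum gametocytes at 20,000 cells/well were incubated with compound 72 h at 37C under 5% CO2.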

T1 sequence (P35557 whole entry, looked up): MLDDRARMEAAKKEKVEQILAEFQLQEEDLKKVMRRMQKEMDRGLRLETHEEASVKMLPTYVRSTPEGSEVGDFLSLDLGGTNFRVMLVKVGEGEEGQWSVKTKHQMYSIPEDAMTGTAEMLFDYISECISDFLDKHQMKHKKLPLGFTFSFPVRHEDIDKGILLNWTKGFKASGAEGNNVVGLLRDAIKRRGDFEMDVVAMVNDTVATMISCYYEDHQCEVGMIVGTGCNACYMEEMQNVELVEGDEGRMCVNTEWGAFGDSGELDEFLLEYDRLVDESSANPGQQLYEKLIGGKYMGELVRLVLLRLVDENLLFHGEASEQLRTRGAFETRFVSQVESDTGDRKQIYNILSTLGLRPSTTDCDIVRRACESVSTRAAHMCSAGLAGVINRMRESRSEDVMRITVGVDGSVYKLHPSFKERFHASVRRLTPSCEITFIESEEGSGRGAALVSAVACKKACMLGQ
T1 sequence (Q14397 whole entry, looked up): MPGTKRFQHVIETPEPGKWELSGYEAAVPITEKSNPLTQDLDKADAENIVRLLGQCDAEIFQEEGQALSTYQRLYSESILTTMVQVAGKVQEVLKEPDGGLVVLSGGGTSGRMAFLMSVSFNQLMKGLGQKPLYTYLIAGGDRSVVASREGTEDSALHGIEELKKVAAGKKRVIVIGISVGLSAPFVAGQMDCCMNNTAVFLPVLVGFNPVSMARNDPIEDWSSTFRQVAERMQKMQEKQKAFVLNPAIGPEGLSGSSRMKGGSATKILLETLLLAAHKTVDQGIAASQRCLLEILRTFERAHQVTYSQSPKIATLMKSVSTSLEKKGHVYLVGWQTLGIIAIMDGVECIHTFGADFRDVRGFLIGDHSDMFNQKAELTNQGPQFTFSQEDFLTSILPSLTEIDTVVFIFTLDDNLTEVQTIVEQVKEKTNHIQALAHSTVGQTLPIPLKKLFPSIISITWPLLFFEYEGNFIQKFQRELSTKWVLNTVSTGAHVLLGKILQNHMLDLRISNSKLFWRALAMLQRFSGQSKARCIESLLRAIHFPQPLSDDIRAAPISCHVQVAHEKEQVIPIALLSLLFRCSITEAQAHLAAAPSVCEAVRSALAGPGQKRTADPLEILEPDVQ

CC(=O)OCC1=C(C(=O)O)N2C(=O)[C@@H](NC(=O)CCC[C@@H](N)C(=O)O)[C@H]2SC1
inactive: outcome [1] | Potency [2] | outcome [3] | Potency [4] | outcome [5] | outcome [6]

C=CCN1CC[C@]23c4c5ccc(O)c4O[C@H]2/C(=N/NC(=O)c2ccccc2)CC[C@@]3(O)[C@H]1C5
inactive: outcome [1] | Potency [2] | outcome [3] | Potency [4] | outcome [5] | outcome [6] | max response [7] 8.77%

COc1ccc(CNC(=O)/C=C/c2ccc3[nH]cc(CCN(C)C)c3c2)cc1
inactive: outcome [1] | Potency [2] | outcome [3] | Potency [4] | outcome [5] | outcome [6] | max response [7] -2.88%

NC(N)=Nc1ccc2[nH]c3c(c2c1)C[C@@]1(O)[C@H]2Cc4ccc(O)c5c4[C@@]1(CCN2CC1CC1)[C@H]3O5
inactive: outcome [1] | Potency [2] | outcome [3] | Potency [4] | outcome [5] | outcome [6]

C[N+](C)(C)CC#CCOC(=O)Nc1cccc(Cl)c1
inactive: outcome [1] | Potency [2] | outcome [3] | Potency [4] | outcome [5] | outcome [6] | max response [7] 12.7%
